Data on 54 molecules can be found in publication PMC4336329 (PLoS ONE, 2015).

SMILES strings stand for the structures. Screen size: about 310,000 compounds; about 14,000 (4.5%) showed an effect of 50% or more. Effects have a minus sign here. The list comes from a sample in which strong results are over-represented; it also holds similar structures and randomly drawn compounds.
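Note: peak tail current of the secondary pulse compared with the same well before compound.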

The target of the experiment is human ether-à-go-go-related gene (hERG) potassium channel (human, UniProt Q12809). Put plainly: primary screen, population patch clamp on CHO cells stably expressing hERG; higher = less effect of the substance.
Chain of human ether-à-go-go-related gene (hERG) potassium channel (Q12809 whole entry, looked up): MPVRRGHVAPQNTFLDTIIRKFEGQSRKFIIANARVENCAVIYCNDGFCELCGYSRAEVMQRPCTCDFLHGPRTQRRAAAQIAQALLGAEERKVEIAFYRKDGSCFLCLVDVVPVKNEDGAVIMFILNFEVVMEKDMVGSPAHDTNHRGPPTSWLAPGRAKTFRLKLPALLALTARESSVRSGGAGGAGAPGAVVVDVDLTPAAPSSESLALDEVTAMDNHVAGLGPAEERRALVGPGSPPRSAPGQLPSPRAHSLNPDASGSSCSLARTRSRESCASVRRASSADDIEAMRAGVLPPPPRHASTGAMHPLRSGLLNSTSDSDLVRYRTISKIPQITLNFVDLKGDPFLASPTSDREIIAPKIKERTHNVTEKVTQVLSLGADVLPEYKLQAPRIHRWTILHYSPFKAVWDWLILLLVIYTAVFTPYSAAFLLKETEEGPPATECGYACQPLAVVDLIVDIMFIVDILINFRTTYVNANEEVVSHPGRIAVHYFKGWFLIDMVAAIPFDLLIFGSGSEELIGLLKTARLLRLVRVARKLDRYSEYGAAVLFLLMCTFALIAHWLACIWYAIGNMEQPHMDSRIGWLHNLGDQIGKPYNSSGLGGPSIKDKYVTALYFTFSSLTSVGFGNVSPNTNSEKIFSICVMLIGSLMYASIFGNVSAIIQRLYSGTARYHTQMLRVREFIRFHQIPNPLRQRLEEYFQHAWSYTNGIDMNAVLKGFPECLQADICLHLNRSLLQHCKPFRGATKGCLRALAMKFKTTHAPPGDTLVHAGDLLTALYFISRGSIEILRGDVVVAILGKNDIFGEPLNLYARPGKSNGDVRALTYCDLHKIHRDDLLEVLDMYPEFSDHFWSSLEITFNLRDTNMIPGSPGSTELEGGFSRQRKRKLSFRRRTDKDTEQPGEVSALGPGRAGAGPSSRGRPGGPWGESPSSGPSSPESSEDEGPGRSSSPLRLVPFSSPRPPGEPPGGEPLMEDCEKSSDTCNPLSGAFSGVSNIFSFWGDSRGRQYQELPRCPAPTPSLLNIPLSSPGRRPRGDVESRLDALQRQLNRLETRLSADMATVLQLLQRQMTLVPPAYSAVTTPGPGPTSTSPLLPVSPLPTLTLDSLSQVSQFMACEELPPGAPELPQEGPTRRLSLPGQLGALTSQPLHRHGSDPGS
Take `Cn1cc(CN2CCC(O)CC2)c(-c2ccc(Oc3ccccc3)cc2)n1`: the “hERG current change (%, negative = inhibition) at 10uM” value is -23.7%. As to `COc1cccc(-c2nn(-c3ccccc3)cc2CN(C)Cc2c(C)nc3ccccn23)c1`, the “hERG current change (%, negative = inhibition) at 10uM” value is on record as -59.9%. For `COc1ccccc1NNC(=O)C(O)(c1ccccc1OC)c1ccccc1OC` the value was 20.2%; for `COc1ccc(-c2[nH]ncc2CN(CCO)Cc2cccs2)c(F)c1`, 4.65%. `O=C(/C=C/c1ccc([N+](=O)[O-])cc1)N1CCN(Cc2ccccc2)CC1`: the “hERG current change (%, negative = inhibition) at 10uM” value is -66.8%. In the case of `CCn1c(SCC(=O)Nc2ccccc2C)nc2nc3c(cc2c1=O)COC(C)(C)C3` it was -21.4%; in that of `Cc1ccnc(NS(=O)(=O)c2ccc(NC(=O)Cc3ccccc3)cc2)n1`, 5.26%; in that of `O=C(NCC1CCN(S(=O)(=O)c2ccccc2)CC1)Nc1ccc(F)cc1F`, -4.47%. For `CCCCn1c(-c2csc(C(C)C)c2)n[nH]c1=S` the value was 20.9%; for `N=c1c(S(=O)(=O)c2ccc(Cl)cc2)cc2c(=O)n3ccccc3nc2n1CCc1ccccc1`, 4.68%. Turning to `Cc1c(Cl)cccc1NC(=S)N(CCN(C)C)C(C)c1ccco1` (stereo not drawn), the “hERG current change (%, negative = inhibition) at 10uM” value was -55.9%. As for `O=C(O)c1cccc(Nc2ncnc3ccc(Br)cc23)c1`, the “hERG current change (%, negative = inhibition) at 10uM” value is given as -1.55%.

For `C=C(C)COc1ccc(-c2[nH]ncc2Oc2ccc(OC)cc2)c(O)c1`, the “hERG current change (%, negative = inhibition) at 10uM” value was -14.9%. For `CCOc1ccc(C(=O)C2CCN(CC(=O)Nc3ccccc3N3CCOCC3)CC2)cc1` the value was -53.6%; for `COc1cc(Cl)ccc1NC(=O)COc1ccccc1C(=O)NN`, -15.4%. For `CN(C(=O)c1cc([N+](=O)[O-])ccc1N1CCCC1)C1CCCCC1` the value was 1.07%; for `O=C(Nc1nnc(-c2ccc(Br)cc2)o1)C1=COCCO1`, 3.07%; for `Cc1ccc(S(=O)(=O)N2CCCC2CNC(=O)c2ccc(F)c(F)c2)cc1` (stereo not drawn), -52.5%. In the case of `COc1ccc(-c2coc3c(CN4CCCCC4)c(O)c(CN4CCCCC4)c(O)c3c2=O)cc1` it was -79.2%; in that of `COc1ccc(C2=NS(=O)(=O)N(C)C(C(=O)NCc3ccco3)=C2)cc1OC`, -48.9%; in that of `O=C(CS(=O)(=O)c1cn(Cc2ccc(F)cc2)c2ccccc12)N1CCCCC1`, -0.405%. As for `COc1ccccc1N(CC(=O)N1CCN(c2ccccc2)CC1)S(=O)(=O)c1ccc(C)cc1`, the “hERG current change (%, negative = inhibition) at 10uM” value is listed as 17.5%. For `Cc1cc(OC(C)C(=O)NCCCn2ccnc2)c2c(C)c(C)c(=O)oc2c1` (stereo not drawn) the value was -76.7%; for `Cc1ncc(CN2CCCC(C(=O)c3ccc(C(C)(C)C)cc3)C2)s1` (stereo not drawn), -72.8%. For `O=C(NC1CCS(=O)(=O)C1)/C(=C\c1ccccc1)NC(=O)c1ccccc1` (stereo not drawn) the value was -11%; for `O=C1c2ccccc2S(=O)(=O)c2cc(C(=O)N3CCN(c4ccccc4)CC3)ccc21`, -25%; for `O=[N+]([O-])c1cc([N+](=O)[O-])c2nonc2c1Nc1ccccc1O`, 10.3%. For `CNCC(O)CN1CCN(c2ccccc2OC)CC1.Cl` (stereo not drawn) the value was 12.7%; for `O=C(CSc1ccc(-c2ccco2)nn1)Nc1cccc(F)c1`, -55.2%. For `CCc1cccc2c(C(=O)CSc3nncn3C)c[nH]c12`, the “hERG current change (%, negative = inhibition) at 10uM” value is listed as 7.69%.

In the case of `COC(=O)c1ccccc1NC(=S)N(Cc1ccc2c(c1)OCO2)Cc1cc2cc(OC)ccc2[nH]c1=O`, the “hERG current change (%, negative = inhibition) at 10uM” value is given as 8.29%. In the case of `Cc1nn(S(=O)(=O)c2ccccc2)c(C)c1Sc1ccc([N+](=O)[O-])cc1`, the “hERG current change (%, negative = inhibition) at 10uM” value is given as -6.26%.

Regarding `CC(C)(C)C(=O)Nc1sc2c(c1C#N)CCN(Cc1ccccc1)C2.Cl`, the “hERG current change (%, negative = inhibition) at 10uM” value came to 1.78%. Take `CCCc1nc(SCC(N)=O)[nH]c(=O)c1CC`: the “hERG current change (%, negative = inhibition) at 10uM” value was 7.34%. For `COc1cccc2cc(C(=O)NCc3ccco3)c(=O)oc12` the value was 2.32%; for `COc1ccc(CN2CCCC(CO)(Cc3ccc(F)cc3)C2)cc1C` (stereo not drawn), -47.7%; for `NS(=O)(=O)c1cc(C(=O)NC2CCSc3ccccc32)ccc1Cl` (stereo not drawn), 7.27%. For `Cc1ccc(CNC(=O)c2ccc(C#CC(C)(C)O)s2)cc1` the value was -3.51%; for `CCOC(=O)CN1CC23C=CC(O2)C(C(=O)Nc2cc(OC)ccc2OC)C3C1=O` (stereo not drawn), -3.04%; for `CCCCC1=NN(C(=O)c2ccncc2)C(O)(C(F)(F)F)C1` (stereo not drawn), 23.1%. In the case of `COc1ccc2ccccc2c1CN1CCN(Cc2ccccc2)CC1` it was -2.66%; in that of `Oc1c(Br)cc(Br)cc1CN1CCN(Cc2ccccc2)CC1`, -3.14%; in that of `COc1c(Cl)cc(C(=O)NN)cc1Cl`, 0.95%.

In the case of `COc1cccc(CNC(=O)Nc2cccs2)c1`, the “hERG current change (%, negative = inhibition) at 10uM” value is recorded as 11%. Regarding `CCOC(=O)C1(Cc2cccc(F)c2)CCN(Cc2cn(CC)nc2C)CC1`, the “hERG current change (%, negative = inhibition) at 10uM” value was -38%. In the case of `CCOCCCn1c(=NC(=O)c2cccnc2)c(C(=O)OCC)cc2c(=O)n3ccccc3nc21` it was -70.1%; in that of `Cc1nc(NCCc2ccc(O)cc2)c2nnn(Cc3ccccc3)c2n1`, 0.0141%. In the case of `CN(C)CCNc1oc(COc2ccc(Cl)cc2Cl)nc1C#N` it was 15.3%; in that of `CN1CCN(C(=O)/C=C/c2ccc(C#N)cc2)CC1`, -54.3%. For `CCOc1ccccc1Cn1c(=O)sc2ccccc21` the value was 7.43%; for `O=C(CCC(=O)Nc1ccccc1)NNC(=O)C(c1ccccc1)c1ccccc1`, -0.585%.

For `CSc1sc(-c2nnc(SCC(=O)Nc3ccc(Cl)cc3)n2C)c2c1C=CCC2`, the “hERG current change (%, negative = inhibition) at 10uM” value is reported as 10.5%. On to `CCOc1ccc(C(=O)NCC(=O)OCc2c(C)noc2C)cc1OCC`, for which the “hERG current change (%, negative = inhibition) at 10uM” value is 23.2%. In the case of `O=C1CN=C(c2ccc(Br)cc2)c2c(sc3c2CCCC3)N1CCN1CCCCC1` it was -64.4%.
